Experiment [1] in a line: qHTS assay to identify small molecule agonists of H2AX (AID 1224845; active means well fitted activation curve with a large enough effect in the signal ratio in the repeat runs, not every such curve was filed as active; the % refers to the signal ratio; further: potency means the concentration at half of the fitted maximal effect). Conditions: CHO-K1 phospho-H2AX Ser139 HTRF, 3 h; series mostly up to 154 µM. A digest of the protocol: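 Wild-type CHO-K1 cells plated overnight, then exposed 3 hr at 37C to compounds at 15 concentrations (0.76% DMSO). Lysed, then HTRF anti-pH2AX(S139)-cryptate/anti-H2AX-d2 detection after 24 hr at room temperature; emissions 665 and 620 nm.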

Experiment [2] is described as follows: qHTS assay to identify small molecule agonists of the hypoxia (HIF-1) signaling pathway (AID 1224846; active means well fitted activation curve with a large enough effect in the signal ratio in the repeat runs, not every such curve was filed as active; the % refers to the signal ratio). Particulars: HRE-bla ME-180 cells, beta-lactamase ratio, 17 h; series mostly up to 76.8 µM. Put shortly: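 Hypoxia-pathway activation was scored as increased beta-lactamase from an HRE-controlled reporter in ME-180 cells; plated at 2,000 cells per well with 0.5% dialyzed FBS, they were exposed 17 hrs to compounds and then given CCF4-AM.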

Experiment [3] in a line: qHTS assay to identify small molecule agonists of H2AX - cell viability counter screen (AID 1224847; calls by dose curve; further: nearly all actives have a fitted effect of over 30% in size; further: potency means the concentration at half of the fitted maximal effect). Conditions: CHO-K1 viability, CellTiter-Glo luminescence, 3 h; series mostly up to 154 µM. Put shortly:
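CHO-K1 cells plated overnight at 37C, then exposed 3 h at 37C to compounds at 15 concentrations (0.76% DMSO final). Viability by CellTiter-Glo luminescence after 30 min at room temperature.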

Experiment [4] is described as follows: qHTS RealTime-Glo MT Cell Viability Assay in HepG2 cells - 24 hour (AID 1224867). Further: nearly all actives have a fitted effect of over 50% in size. Further: potency means the concentration at half of the fitted maximal effect. Particulars: RealTime-Glo luminescence; series mostly up to 76.8 µM. A digest of the protocol: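 HepG2 cells (600/well) were dispensed with RealTime-Glo reagents, incubated 5 h at 37 °C, then treated with compounds in DMSO for up to 40 h. Nonlytic NanoLuc luminescence reflecting viable cells was read at each stated time point.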

Experiment [5] can be described thus: qHTS RealTime-Glo MT Cell Viability Assay in HEK293 cells - 32 hour (AID 1224868). Further: nearly all actives have a fitted effect of over 50% in size. Further: potency means the concentration at half of the fitted maximal effect. Conditions: RealTime-Glo luminescence; series mostly up to 76.8 µM. A digest of the protocol:
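HEK293 cells seeded with NanoLuc/prosubstrate reagent, rested 5 h at 37 C, then dosed and kept at 37 C up to 40 h. Nonlytic real-time luminescence from viable cells read at 0, 8, 16, 24, 32 and 40 h.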

Experiment [6] is described as follows: qHTS RealTime-Glo MT Cell Viability Assay in HepG2 cells - 40 hour (AID 1224870). Further: nearly all actives have a fitted effect of over 50% in size. Further: potency means the concentration at half of the fitted maximal effect. Particulars: RealTime-Glo luminescence; series mostly up to 76.8 µM. A digest of the protocol:
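HepG2 cells mixed with RealTime-Glo MT reagents (NanoLuc plus cell-permeant prosubstrate) were seeded at 600 cells/well, incubated 5 h at 37 C/5% CO2, then pinned with compounds in DMSO; nonlytic luminescence tracked viability during 40 h treatment.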

Experiment [7] in a line: A CellTox Green Cytotoxicity Assay to monitor cytotoxicity in HEK293 cells - 40 hour (AID 1224871). Further: nearly all actives have a fitted effect of over 45% in size. Further: potency means the concentration at half of the fitted maximal effect. Conditions: CellTox Green fluorescence; series mostly up to 76.8 µM. Put shortly:
(§1)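 Seeding of HEK293 cells together with cytotoxicity dye preceded a 5 h incubation at 37 C/5% CO2. Test compounds in DMSO were then added and fluorescence monitored across 40 h.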

A short description of experiment [8]: A CellTox Green Cytotoxicity Assay to monitor cytotoxicity in HEK293 cells - 0 hour (AID 1224869). Further: nearly all actives have a fitted effect of over 50% in size. Conditions: CellTox Green fluorescence; series mostly up to 76.8 µM. Put shortly:
as §1

Experiment [9] can be described thus: qHTS assay to identify small molecule antagonists of the estrogen related receptor (ERR) signaling pathway from Tox21 library (AID 1224848). Further: nearly all actives have a fitted effect of over 50% in size. Further: potency means the concentration at half of the fitted maximal effect. Particulars: ERR reporter cell line, luciferase antagonist mode, 18 h; series mostly up to 92.4 µM. A digest of the protocol: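 Cells: ERR line, 2,000/well; 6 h preincubation 37 C/5% CO2. Cpd in DMSO via pin tool; 18 h, 37 C. ONE-Glo, 30 min RT, luminescence.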

The nature of experiment [10]: qHTS assay to identify small molecule agonists of the estrogen related receptor (ERR) signaling pathway from Tox21 library (AID 1224849; calls by dose curve; further: nearly all actives have a fitted effect of over 15% in size). Particulars: ERR reporter cell line, ONE-Glo luciferase, 18 h; at 92.4 µM (top of the series) unless noted. Put shortly: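 Six hours post-seeding at 37 C/5% CO2, ERR cells receive DMSO-solubilised compounds; after 18 h at 37 C, ONE-Glo reagent is applied and luminescence recorded.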

Unmarked numbers belong to inactive results. Inconclusive results are not listed. Calls of active or inactive are those of the source. Unless noted, the call rests on the fitted dose curve; in most records, active means well fitted curve in the direction sought with a large enough effect in the repeat runs; inconclusive means weak or mixed curves; inactive means no such curve, though single readings can be large; an effect the other way counts as inactive or inconclusive.
On the % scale 0 is the no-effect control and ±100 the full control effect.

For `CCOP(=S)(OCC)Oc1cc(-c2ccccc2)on1`, the Potency entry in [1], in [3], in experiment [4], in experiment [5], in [6] and in [7] was “inactive” in each case. Also, the result in [2] was inactive.
Turning to `CCCSP(=O)(OCC)Oc1ccc(Br)cc1Cl` (centres undefined), the Potency entry in [1], in experiment [3], in experiment [4], in experiment [5], in experiment [6] and in experiment [7] was “inactive” each time. Besides, in [2], the outcome was inactive.
On to `CCC(=O)c1ccccc1`, for which the Potency entry in experiment [1], in experiment [3], in experiment [5], in experiment [8], in experiment [6] and in experiment [7] was “inactive” in each case. Also, the result in experiment [2] was inactive.
On to `C[N+](C)=CCl`, for which the Potency result in experiment [1], in [3], in experiment [4], in [5], in experiment [6] and in experiment [7] was “inactive” in each case. Besides, the outcome in experiment [2] was inactive.
For the compound `OCCBr`, the Potency entry in experiment [1], in experiment [3], in [5], in [8], in [6] and in experiment [7] was “inactive” each time. In experiment [2], the result was inactive.
As to `O=C1CN2CCOC2(c2ccccc2Cl)c2cc(Cl)ccc2N1` (centres undefined), the Potency entry in experiment [1], in experiment [3], in [5], in experiment [8], in experiment [6] and in [7] was “inactive” throughout. Moreover, in experiment [2], the outcome was inactive.
With `COC(=O)COc1ccc(Cl)cc1Cl`, the Potency result in experiment [1], in [9], in [4], in experiment [5], in experiment [8] and in experiment [6] was “inactive” throughout. Further, in [7], the Potency result is “inactive”. Further, the outcome in [2] was inactive. Moreover, the activity change, positive = activation in experiment [10] is 8.64%.
For `C[C@H]1CCC[C@H](O)CCCCCc2cc(O)cc(O)c2C(=O)O1`, the Potency result in [1], in [8], in [6] and in experiment [7] was “inactive” in each case. Also, the outcome in [2] was inactive. In addition, the Potency was 54.9 µM (active) in [9] and 34.9 µM (active) in experiment [5]. The activity change, positive = activation in experiment [10] is -54.5%.
On to `C1CCC(C2CCCCC2)CC1`, for which the Potency entry in experiment [1], in experiment [3], in [9], in experiment [4], in [8] and in [6] was “inactive” each time. Moreover, the Potency result in experiment [7] was “inactive”. Further, in [10], the activity change, positive = activation is -6.98%.
Consider `CC(C)CC(N(C)C)C1(c2ccc(Cl)cc2)CCC1` (centres undefined), for which the Potency result in experiment [1], in [9], in experiment [4], in [5], in [8] and in experiment [6] was “inactive” in each case. The outcome in experiment [2] was inactive. Besides, the activity change, positive = activation in experiment [10] was 1.9% [at 42.5 µM].
With `O=C(N[C@H]1CN2CCC1CC2)c1cc2ccoc2cn1`, the Potency entry in experiment [1], in experiment [3], in [5] and in [6] was “inactive” in each case. For the same compound, the result in experiment [2] was inactive.
For the compound `CC(C(=O)c1ccccc1)N(C)C` (centres undefined), the Potency result in [1], in experiment [3], in experiment [5], in experiment [8], in [6] and in experiment [7] was “inactive” in each case. Also, the outcome in [2] was inactive.
Take `C=CCC1=C(C)[C@@H](OC(=O)[C@@H]2[C@@H](C=C(C)C)C2(C)C)CC1=O`: the Potency is 56.6 µM (active) in experiment [1], 50.5 µM (active) in experiment [3], 21.7 µM (active) in [9] and 13.8 µM (active) in experiment [5]. The activity change, positive = activation in [10] is -64.6%. Further, the Potency result in experiment [6] was “inactive”.
Turning to `CSc1nc(N=[N+]=[N-])nc(NC(C)C)n1`, the Potency result in experiment [1], in experiment [3], in [8], in [6] and in experiment [7] was “inactive” throughout. In addition, the outcome in experiment [2] was inactive.
Consider `CC(COc1ccc(Oc2ccccc2)cc1)Oc1ccccn1` (centres undefined), for which the Potency result in [1], in [9], in experiment [4], in experiment [8], in experiment [6] and in experiment [7] was “inactive” each time. Further, in experiment [2], the outcome was inactive. Besides, the activity change, positive = activation in experiment [10] is 0.411%.
In the case of `O=C(Nc1ccccc1)N(Cc1ccc(Cl)cc1)C1CCCC1`, the Potency result in experiment [1], in experiment [6] and in experiment [7] was “inactive” each time. The outcome in [2] was inactive. Also, the Potency in experiment [9] was 54.5 µM (active); in experiment [5] it was 24.5 µM (active). Also, the activity change, positive = activation in experiment [10] was -60.6%.
`CC1(C(=O)Nc2ccc(O)c(Cl)c2Cl)CCCCC1`: the Potency entry in [1], in experiment [8] and in experiment [6] was “inactive” each time. Besides, the outcome in experiment [2] was inactive. Also, in [9], the Potency is 61.1 µM (active). The activity change, positive = activation in experiment [10] is -35.4%.
For `CCCCOC(=O)c1ccccc1N`, the Potency result in [1], in experiment [4], in experiment [5], in experiment [8] and in [6] was “inactive” in each case. Moreover, the result in experiment [2] was inactive. Also, the Potency in [7] is 49.3 µM (active).
On to `CNC(=O)Oc1cccc(C(C)C)c1`, for which the Potency result in experiment [1], in experiment [4], in experiment [5] and in experiment [6] was “inactive” each time. Further, the result in [2] was inactive.
`CCOP(=S)(OCC)Oc1ncn(-c2ccccc2)n1`: the Potency result in [1], in experiment [4], in experiment [8], in [6] and in [7] was “inactive” each time. Moreover, in experiment [2], the result was inactive.
Turning to `Nc1cc2c3c(c1)C(c1ccccc1)=N[C@@H](NC(=O)c1cccnc1)C(=O)N3CC2`, the Potency result in experiment [1], in [3], in experiment [5], in [8], in experiment [6] and in [7] was “inactive” throughout. For the same compound, in experiment [2], the result was inactive.
Take `O=S(=O)(O)C(F)(F)C(F)(F)C(F)(F)C(F)(F)C(F)(F)C(F)(F)F`: the Potency entry in experiment [1], in [4], in experiment [5], in experiment [8], in experiment [6] and in experiment [7] was “inactive” in each case. In addition, the result in experiment [2] was inactive.
Take `N#CC(CCc1ccc(Cl)cc1)(Cn1cncn1)c1ccccc1` (centres undefined): the Potency entry in experiment [1] is “inactive”. Besides, the Potency in experiment [3] was 50.5 µM (active); in experiment [9], 17.2 µM (active); in experiment [4], 38.9 µM (active); in experiment [5], 17.4 µM (active); in experiment [6] it was 49 µM (active); in experiment [7] it was 49 µM (active). In addition, the activity change, positive = activation in [10] is -69.7%.
Turning to `COc1cc(OC)nc(Oc2cccc(Oc3nc(OC)cc(OC)n3)c2C(=O)O)n1`, the Potency result in [1], in experiment [4], in experiment [5], in experiment [6] and in experiment [7] was “inactive” each time. Also, the result in [2] was inactive.
Regarding `CC(Oc1ccc(Oc2ncc(C(F)(F)F)cc2Cl)cc1)C(=O)O` (centres undefined), the Potency result in experiment [1], in experiment [3], in experiment [4], in experiment [5], in [8] and in experiment [6] was “inactive” each time. Moreover, in experiment [7], the Potency entry is “inactive”. The activity change, positive = activation in [10] was -29.5%.
Consider `c1coc(-c2nc3ccccc3[nH]2)c1`, for which the Potency result in [1], in [8] and in experiment [6] was “inactive” throughout. Moreover, the result in experiment [2] was inactive. Further, the Potency in experiment [3] was 80 µM (active).

For the origin of these results see PubChem BioAssay (Tox21).
